# Measured values reported in PubChem BioAssay AID686978 (National Center for Advancing Translational Sciences (NCATS), 2013).
# About 64,000 (15%) of roughly 420,000 compounds were called active. About 27% were inconclusive and are not listed. These entries were drawn from the full list. Values without a mark were called inactive. Calls follow the shape of the dose curve; as a rule, active = well fitted inhibition curve with a large enough effect; inconclusive = small, poorly fitted or top-dose-only effect; inactive = flat fitted curve, though single readings scatter.
# Test: qHTS for Inhibitors of human tyrosyl-DNA phosphodiesterase 1 (TDP1): qHTS in cells in absence of CPT; also: nearly all actives have a fitted effect of over 55% in size
# Conditions: DT40 Tdp1-/- hTDP1 cells, no CPT, ATP luminescence, 48 h; activity change, negative = growth inhibition: at 46.2 µM (top of the series)
# How it was run: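 Compound effects on proliferation are scored in DT40 Tdp1-/-;hTDP1 cells in the absence of CPT. ATP levels (CellTiter-Glo luminescence) are recorded after a ≥48 hr, 37 °C incubation.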
# % is scaled to controls: 0 for no effect and ±100 for the full control effect; potency is read from the fitted curve at half-maximal effect.
SMILES,"activity change, negative = growth inhibition [%]",Potency
COc1ccc(OC)c(C(=O)CSc2nnc(-c3cccs3)o2)c1,-23.3,–
COC(=O)/C(C#N)=C/c1occc1C,0.245,–
Cc1ccc2c(c1)c1ncn(Cc3ccc(F)cc3)c(=O)c1n2C,-28.1,–
CCOC(=O)N/N=C/c1cccnc1,-4.41,–
S=C(NCCc1ccccc1)NCC1CCCO1 (stereo not given),–,23.1 µM (active)
CCNC(=O)Nc1ccc(S(=O)(=O)Nc2cnc(C)nc2C)cc1,-7.54,–
NC(=O)C1CCN(C(=O)c2ccc(-c3ccccc3)cc2)CC1,-2.77,–
C/C=C/C(=O)OCc1csc(CC(=O)Nc2ccccc2C)n1,7.75,–
C=CCN1CC(C)/C(=N\O)CC1C (stereo not given),-4.43,–
CCn1nnnc1SCC(=O)c1ccc(C)cc1C,-14.8,–
[2H]C(CCOS(N)(=O)=O)c1ccccc1 (stereo not given),-7.22,–
O=[N+]([O-])c1cccc(S(=O)(=O)NCc2ccccn2)c1,-0.0361,–
Cc1ccc2nc(C)c3c(c2c1)N(c1ccccc1)CC3,–,13 µM (active)
CC(C)N1C(=O)C2C(C(=O)NC3CCCCC3)C3C=CC2(O3)C1C(=O)NC1CCCC1 (stereo not given),-1.95,–
O=C(COc1ccccc1Cl)Nn1cnnc1,0.711,–
CCC(c1nc2ccccc2[nH]1)n1c(=O)c(-c2cccs2)nc2ccccc21 (stereo not given),–,18.4 µM (active)
OCCNCCCCOc1ccccc1F,-13.5,–
COc1ccc(S(=O)(=O)N2CCN(C(=O)N(C)C)C2C)cc1 (stereo not given),-7.79,–
Cc1ccc(NC(=O)CN(C)C(=O)COC(=O)c2nccnc2N)cc1,-17.6,–
Oc1[nH]c2ccc(Br)cc2c1N=Nc1nn[nH]n1,0.673,–
CCOC(=O)N1CCN(C(=O)C2CCN(S(=O)(=O)c3cc(Cl)ccc3OCC)CC2)CC1,-13.3,–
CN(C(=O)c1cccc(OC2CCN(S(=O)(=O)N(C)C)CC2)c1)C1CCOC1 (stereo not given),25.1,–
CN1C(=O)C(CC(N)=O)N(NC(=O)c2ccc(Cl)cc2)C1=S (stereo not given),-2.93,–

SMILES,"activity change, negative = growth inhibition [%]",Potency
COc1ccc(C(C(=O)NCc2ccccc2)N(Cc2cccs2)C(=O)c2cnccn2)cc1 (stereo not given),–,16.4 µM (active)
Cc1cc(NC(=O)Nc2ccccc2)n(-c2ccccc2)n1,0.666,–
CCOc1ccc(C2c3[nH]c4ccccc4c3CCN2Cc2cn(CC)nc2C)cc1 (stereo not given),11.9,–
Nc1ccc(/C=C/c2ccnc3ccccc23)c([N+](=O)[O-])c1,–,10 µM (active)
c1cncc(-c2nnc3n2C2(CCCCC2)Cc2ccccc2-3)c1,-8.67,–
O=C(NCc1ccncc1)NC12CC3CC(CC(C3)C1)C2,-16.2,–
CCC(=O)OCCNc1nc(-c2ccccc2)nc2ccccc12,-21.2,–
COc1ccc2[nH]c3c(=O)n(Cc4ccco4)cnc3c2c1,-29.2,–
CN(C)/C(=N\OC(=O)c1ccccc1)c1nonc1N,-6.06,–
COC(=O)c1ccc(Cc2ccccc2)o1,-14,–
CC(=O)N1CCC2(CCCN(Cc3ccccc3)C2)CC1,-18.3,–
Nc1nonc1C(=O)NCCc1ccccc1,2.03,–
NC(=O)c1oc2ccccc2c1NC(=O)Cc1ccccc1,-18.1,–
O=C(NCc1ccc(Cl)cc1)NCc1ccc(Cl)cc1,-12,–
O=C(CCS(=O)(=O)Cc1ccccc1)Nc1ccc2c(c1)OCCO2,-0.997,–
CCNC(=S)N1CCN(CCN=CC2=C(O)CC(C)(C)CC2=O)CC1,0.937,–
CCOC(=O)c1c(C)[nH]c(C(=O)OCC(=O)N2CCCC2=O)c1C,-12.8,–
O=C(NCc1ccccc1)C1CCCN(c2nc3ccsc3c(=O)s2)C1 (stereo not given),-22.8,–
COc1ccccc1NC(=O)CSc1nnc(Cc2cccn2C)n1-c1ccc(F)cc1,-12.2,–
COc1ccc(OC)c(-c2noc(N3CCN(c4cc(Cl)ccc4C)CC3)n2)c1,–,25.9 µM (active)
CCOC(=O)C1(Cc2ccc(O)cc2)NC(c2ccccc2F)C2C(=O)N(C)C(=O)C21 (stereo not given),–,20.6 µM (active)
N#Cc1ccc(CSc2ncccn2)cc1,19.3,–
COc1ccccc1NC(=O)C1=C(C)Nc2nc3ccccc3n2C1c1cccs1 (stereo not given),–,3.26 µM (active)

SMILES,"activity change, negative = growth inhibition [%]",Potency
CC1(c2ccc3ccccc3c2)NC(=O)N(CC(N)=O)C1=O (stereo not given),16.1,–
COc1ccccc1C(=O)COC(=O)CNS(=O)(=O)c1ccc(NC(C)=O)cc1,-3.88,–
CCOC(=O)c1c(NC(=S)Nc2ccccc2C)sc2c1CCC2,-3.31,–
CCOC(=O)CSc1nnc(CNc2nc(-c3ccccc3)cs2)n1C,-0.54,–
C=CCn1cnc2scc(-c3ccccc3)c2c1=O,-17.8,–
O=C(CCN1C(=O)C2C3C=CC(C3)C2C1=O)Oc1ccc2ccccc2c1 (stereo not given),-4.21,–
CC(=O)Nn1cc2c(=O)n(C)c(=O)n(C)c2c1,-1.04,–
Cc1cc(Cl)c(S(=O)(=O)NCc2cccnc2)cc1OCC(N)=O,-3.14,–
COc1ccc(N2CC(NS(=O)(=O)c3ccc4ccccc4c3)CC2=O)cc1 (stereo not given),–,23.1 µM (active)
N#CCCC(C#N)(c1cccnc1)N1CCOCC1 (stereo not given),-1.39,–
CCOC(=O)/C(C#N)=C/c1ccc(OCC(=O)Nc2ccccc2)c(OC)c1,-0.871,–
Cc1ccnc(NC(=O)CCNS(=O)(=O)c2ccc(C)c(C)c2)c1,0.695,–
SCc1nc2ccc(Cl)cc2[nH]1,–,3.98 µM (active)
CCCS(=O)(=O)N1CCN=C1SCc1cccc(F)c1,-26.5,–
CC1CN(C2CCCCC2)c2nc3c(c(=O)n(C)c(=O)n3C)n2C1 (stereo not given),-26.3,–
Oc1ccc2ccccc2c1N=Nc1nccs1,–,0.651 µM (active)
CS(=O)(=O)N(CC(=O)N1CCCC1)Cc1ccccc1,-6.97,–
Cc1ccc(N(C(=O)Cc2cccs2)C(C(=O)NCC2CCCO2)c2ccncc2)cc1 (stereo not given),-4.89,–
Cc1ccc(CSCC2Nc3ccc(C(=O)N4CCN(c5ccc(F)cc5)CC4)cc3NC2=O)cc1 (stereo not given),–,16.4 µM (active)
CC(=O)Nc1ccc2nc(NC(=O)CS(=O)(=O)c3ccc(F)cc3)sc2c1,-14.1,–
COc1ccc(OC)c(S(=O)(=O)N(C)CC(=O)N2CCN(c3ccccc3)CC2)c1,-2.97,–
Cc1ccc(-c2c3c(=O)n(C)c(=O)n(C)c3cn2-c2ccccc2O)cc1,-4.34,–
CC1COc2ccccc2N1C(=O)c1ccc(F)cc1 (stereo not given),4.13,–

SMILES,"activity change, negative = growth inhibition [%]",Potency
COCCn1c(=O)[nH]c2cc(C(=O)NCc3cccnc3)ccc2c1=O,0.434,–
COC(=O)c1cc(C(=O)N(Cc2ccccc2)c2ccccn2)cc([N+](=O)[O-])c1,-1.59,–
COc1ccc(C(=O)NC2CCCc3c2cnn3-c2cccc(C)c2C)c(OC)n1 (stereo not given),–,8.2 µM (active)
COc1ccccc1C(=O)N(C1=NC(C)CS1)c1ccc(Cl)cc1 (stereo not given),-5.33,–
CC(C)C1CC2=C(C(=O)OC(C)(C)O2)C(c2ccc(F)cc2)O1 (stereo not given),-0.527,–
O=C(CC1Oc2ccccc2NC1=O)NCc1ccc(F)cc1 (stereo not given),-7.43,–
CCOC(=O)C1(C)CCCN(C(=O)c2ccc(F)c(Cl)c2)C1 (stereo not given),–,20.6 µM (active)
C#CCOCCOCCOCCNc1nc(N2CCN(C(=O)C([C@@H](C)CC)n3cc(C(N)COC(=O)C(F)(F)F)nn3)CC2)nc(N2CCN(C(=O)[C@H](CCCCN)n3cc(C(N)CC(C)C)nn3)CC2)n1 (stereo not given in full),-1.26,–
O=C(Oc1cccc(N2C(=O)C3C4c5ccccc5C(c5ccccc54)C3C2=O)c1)c1ccco1 (stereo not given),–,29.1 µM (active)
Cc1cccc(NS(=O)(=O)c2ccc(C)c(C(=O)NCc3cccnc3)c2)c1,-12.3,–
COc1ccc(CNCCCNCc2ccc(OC)c(OC)c2)cc1OC,-14.4,–
CCOC(=O)c1ccc(NC(=O)c2c(NCc3ccccc3)[nH]c(=O)[nH]c2=O)cc1,8.57,–
Cc1ccc(C(=O)Nc2nnc(C3=COCCO3)o2)cc1C,–,23.1 µM (active)
O=C(NCCOc1ccccc1)c1ccccc1F,6.64,–
O=C(Nc1cccc(S(=O)(=O)NC2=NCCC2)c1)C1CCCCC1,21.7,–
Cc1ccccc1C(=O)NC(=S)Nc1ccc(N2CCN(C(=O)c3ccccc3)CC2)cc1,–,10.3 µM (active)
COC(=O)N(C)C[C@@H]1OCc2cnnn2CCCC(=O)N([C@@H](C)CO)C[C@@H]1C,-12.9,–
O=C(NCc1ccccc1)c1cc(-c2cccc(Cl)c2)on1,-15.6,–
O=C(COC(=O)CCOc1ccccc1)Nc1cc(S(=O)(=O)N2CCCCC2)ccc1Cl,-8.88,–
CCCNC(=O)NC(=O)COC(=O)CC(NC(N)=O)c1ccc(Cl)cc1 (stereo not given),-0.325,–
CCCCCOC(=O)c1ccc(N2C(=O)C3C4C=CC(C4)C3C2=O)cc1 (stereo not given),-27.6,–
